Records with an inconclusive call do not appear. Values without a mark were called inactive. The source made the active and inactive calls. The call rests on the fitted dose curve; in most records, active means well fitted curve in the direction sought with a large enough effect; inconclusive means small, poorly fitted or top-dose-only effect, or another doubt; inactive means no such curve, though single readings can be large; an effect the other way counts as inactive or inconclusive. Positions of bridges follow the written chain, without caps; N, C: chain ends. Non-standard residues stand in square brackets, D forms with d. Residues, ends and D or L forms follow the SMILES beside them. ξ: configuration not given here. *: point of attachment. Octanoyl(6-Me) = CCC(C)CCCCC(=O)*; ξThr(3R) = C[C@@H](O)C(N)C(=O)O; dDab = NCC[C@@H](N)C(=O)O; Dab = NCC[C@H](N)C(=O)O

Experiment [1] in a line: NS1 protein of Zika virus - qHTS assay to identify small molecule inhibitors in human HEK 293 cells (AID 1347053). Further: nearly all actives have a fitted effect of over 55% in size. Summed up: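 Inhibition of NS1 expression was scored in HEK 293 cells given compound 1 h ahead of MR766 virus (MOI = 0.5). Following 24 h at 37 C, two anti-NS1 antibodies generated a TR-FRET signal, scaled between uninfected and infected controls.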
The nature of experiment [2]: qHTS of pediatric cancer cell lines to identify multiple opportunities for drug repurposing: Primary screen for TC32 cells (AID 1347089). Further: nearly all actives have a fitted effect of over 60% in size. The essentials: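 In the primary qHTS, MIPE compounds were tested at 11 concentrations (0.78 nM to 46 µM) and NPC compounds at 8 (0.59 nM to 46 µM) on TC32 cells for 48 h. CellTiter-Glo luminescence gave viability.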
Experiment [3] can be described thus: qHTS of pediatric cancer cell lines to identify multiple opportunities for drug repurposing: Primary screen for DAOY cells (AID 1347090). Further: nearly all actives have a fitted effect of over 55% in size. The essentials: (§1)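 Viability measured as metabolically active cells via CellTiter-Glo luminescence following 48 hours of compound exposure, 11-point dilutions in confirmatory testing. 500-1,000 cells/well plated 5 hours before dosing; controls were DMSO and 2.3 µM bortezomib.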

Experiment [4] is described as follows: qHTS of pediatric cancer cell lines to identify multiple opportunities for drug repurposing: Primary screen for SJ-GBM2 cells (AID 1347091). Summed up:
as §1

Experiment [5] in a line: qHTS of pediatric cancer cell lines to identify multiple opportunities for drug repurposing: Primary screen for A673 cells (AID 1347092). Further: nearly all actives have a fitted effect of over 45% in size. The essentials:
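48 h compound exposure, A673, 500-1,000 cells/well, 37 degrees C/5% CO2. MIPE: 11-point, 0.78 nM-46 µM; NPC: 8-point, 0.59 nM-46 µM (final). Readout CellTiter-Glo luminescence after 15 min RT.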

Experiment [6] is described as follows: qHTS of pediatric cancer cell lines to identify multiple opportunities for drug repurposing: Primary screen for SK-N-MC cells (AID 1347093). Summed up: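 Metabolically active cells were quantified by ATP-dependent luminescence (CellTiter-Glo, 15 min at room temperature) following 48 h treatment. Cells had been plated at 500-1,000 per well and settled for 5 h beforehand.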
Potency means the concentration at half of the fitted maximal effect.

`C=C1CCC2[C@](C)(CO)C(O)CC[C@]2(C)C1CC=C1C(=O)OCC1O` (stereo not given in full): the Potency entry in experiment [1], in experiment [2], in experiment [3], in experiment [4], in experiment [5] and in experiment [6] was “inactive” in each case.

For `COC(=O)[C@H](CCCN=C(N)N)NS(=O)(=O)c1ccc(C)cc1`, the Potency entry in experiment [1], in experiment [2], in experiment [3], in experiment [4], in experiment [5] and in experiment [6] was “inactive” throughout.

For `CC(C=CC=C(C)C=CC1=C(C)CCCC1(C)C)=CC=CC=C(C)C=CC=C(C)C=CC1=C(C)CCCC1(C)C`, the Potency entry in experiment [1] and in experiment [2] was “inactive” in each case. Besides, the Potency in experiment [3] was 18700 nM (active); in experiment [5], 5900 nM (active).

Take `CC(C)OC(=O)[C@H](C)N[P@](=O)(OC[C@H]1O[C@@H](n2ccc(=O)[nH]c2=O)[C@](C)(F)[C@H]1O)Oc1ccccc1`: the Potency result in experiment [1], in experiment [2], in experiment [3], in experiment [4] and in experiment [6] was “inactive” throughout.

Consider `COC(=O)[C@@H]1CC2=CC(=O)CC[C@]2(C)[C@@]23O[C@@H]2C[C@@]2(C)[C@H](CC[C@@]24CCC(=O)O4)[C@@H]13`, for which the Potency result in experiment [1], in experiment [2], in experiment [3], in experiment [4] and in experiment [6] was “inactive” in each case.

`CC(C)(O)[C@H]1CC[C@@](C)([C@H]2[C@@H](O)C[C@@]3(C)[C@@H]4C[C@H](O[C@@H]5O[C@H](CO)[C@@H](O)[C@H](O)[C@@H]5O)[C@H]5C(C)(C)[C@@H](O[C@@H]6OC[C@@H](O)[C@H](O)[C@@H]6O)CC[C@@]56C[C@@]46CC[C@]23C)O1`: the Potency result in experiment [1], in experiment [2], in experiment [3], in experiment [5] and in experiment [6] was “inactive” each time.

With `O=C1NCCc2[nH]c(-c3ccncc3)cc21`, the Potency in experiment [1] was 9350 nM (active); in experiment [2], 11700 nM (active); in experiment [3] it was 4690 nM (active); in experiment [4], 2350 nM (active); in experiment [6], 4180 nM (active).

Consider `CCS(=O)(=O)Nc1ccc2[nH]c(O)c(C(=Nc3ccc(CN4CCCCC4)cc3)c3ccccc3)c2c1`, for which the Potency in experiment [1] is 18700 nM (active); in experiment [2] it was 131 nM (active); in experiment [3], 7430 nM (active); in experiment [5] it was 590 nM (active); in experiment [6], 118 nM (active).

`O=C(O)C(=O)Nc1cccc(C2=NN=N[N]2)c1`: the Potency result in experiment [1], in experiment [2], in experiment [3], in experiment [4] and in experiment [6] was “inactive” in each case.

Turning to `CCc1cnn2c(NCc3ccc[n+]([O-])c3)cc(N3CCCC[C@@H]3CCO)nc12`, the Potency in experiment [1] is 148 nM (active); in experiment [2] it was 131 nM (active); in experiment [3], 37.2 nM (active); in experiment [5], 14.8 nM (active); in experiment [6], 29.6 nM (active).

Take `CCc1cc(C(C)=NOCc2ccc(C3CCCCC3)c(C(F)(F)F)c2)ccc1CN1CC(C(=O)O)C1`: the Potency result in experiment [1] and in experiment [2] was “inactive” in each case. Further, the Potency in experiment [3] is 590 nM (active); in experiment [5], 1480 nM (active); in experiment [6] it was 37.2 nM (active).

Take `CC(=O)O[C@H]1C[C@@H]2CC[C@H]3[C@H]4C[C@H]([N+]5(C)CCCCC5)[C@@H](OC(C)=O)[C@@]4(C)CC[C@@H]3[C@@]2(C)C[C@H]1[N+]1(C)CCCCC1`: the Potency result in experiment [1], in experiment [2], in experiment [3], in experiment [4] and in experiment [6] was “inactive” in each case.

Regarding `CC(C)(O)Cn1c(NC(=O)c2ccc(-c3cn[nH]c3)s2)nc2cc(CN3CCOCC3)ccc21`, the Potency is 5260 nM (active) in experiment [1]; 8290 nM (active) in experiment [2]; 2350 nM (active) in experiment [3]; 1180 nM (active) in experiment [5]; 2350 nM (active) in experiment [6].

For the compound `CCn1c(=O)c2c(nc(C=Cc3ccc(OC)c(OC)c3)n2C)n(CC)c1=O`, the Potency entry in experiment [1], in experiment [2], in experiment [3] and in experiment [4] was “inactive” each time. The Potency in experiment [6] was 18700 nM (active).

Consider `COC(=O)[C@@H]1[C@H]2C[C@@H]3c4[nH]c5ccccc5c4CCN3C[C@@H]2CC[C@@H]1O`, for which the Potency result in experiment [1], in experiment [2], in experiment [3] and in experiment [4] was “inactive” throughout. Moreover, the Potency in experiment [6] was 2960 nM (active).

With `COc1cc([C@@H]2c3cc4c(cc3[C@@H](O[C@@H]3O[C@@H]5CO[C@@H](c6cccs6)O[C@@H]5[C@H](O)[C@@H]3O)[C@H]3COC(=O)[C@H]23)OCO4)cc(OC)c1O`, the Potency is 296 nM (active) in experiment [1]; 208 nM (active) in experiment [2]; 372 nM (active) in experiment [3]; 372 nM (active) in experiment [5]; 93.5 nM (active) in experiment [6].

Consider `CCC(C)CCCCC(=O)N[C@@H](CCN)C(=O)NC(C(=O)N[C@H](CCN)C(=O)N[C@@H]1CCNC(=O)C([C@@H](C)O)NC(=O)[C@@H](CCN)NC(=O)[C@@H](CCN)NC(=O)[C@@H](CC(C)C)NC(=O)[C@H](Cc2ccccc2)NC(=O)[C@H](CCN)NC1=O)[C@@H](C)O` (stereo partly drawn) ({Octanoyl(6-Me)}-[Dab][ξThr(3R)][dDab][dDab][Dab]F[dL][dDab][dDab][ξThr(3R)]; lactam 4-C), for which the Potency result in experiment [1], in experiment [2], in experiment [3], in experiment [5] and in experiment [6] was “inactive” throughout.

Turning to `CC(C(C)N1CC(=O)NC(=O)C1)N1CC(=O)NC(=O)C1` (stereo not given), the Potency result in experiment [1], in experiment [2] and in experiment [3] was “inactive” in each case. Besides, the Potency in experiment [4] and in experiment [6] was 743 nM (active) each time.

As for `Cc1onc(-c2ccccc2)c1C(=O)N[C@@H]1C(=O)N2[C@@H](C(=O)O)C(C)(C)S[C@@H]12`, the Potency result in experiment [1], in experiment [2], in experiment [3] and in experiment [5] was “inactive” throughout.

For the compound `NC(=NCCCCCCN=C(N)N=C(N)Nc1ccc(Cl)cc1)N=C(N)Nc1ccc(Cl)cc1`, the Potency entry in experiment [1] and in experiment [2] was “inactive” throughout. In addition, the Potency in experiment [3] is 5900 nM (active); in experiment [5], 2960 nM (active); in experiment [6], 2090 nM (active).

As to `Cc1ccccc1C(=O)Nc1ccc(C(=O)N2CCCC(O)c3cc(Cl)ccc32)c(C)c1` (stereo not given), the Potency result in experiment [1], in experiment [2], in experiment [3], in experiment [4] and in experiment [6] was “inactive” each time.

The values above are taken from PubChem BioAssay (NCATS).
